The source of these data is PubChem BioAssay (EPA / NIEHS).

Calls of active or inactive are those of the source. Rule for the calls: active = hit-call score of the fitted dose curve at least 0.9, where 1 is the maximum; inactive = score below 0.9.

This experiment can be described thus: ATG_GATA_CIS: Attagene CIS-FACTORIAL HepG2 Assay for human GATA Binding Protein (AID 2282944). The note with it: HepG2 GATA cis-element reporter, Attagene multiplex mRNA; actives raise or lower the signal. The protocol: ATG_CIS is a cell-based, multiplexed-readout assay that uses HepG2, a human liver cell line, with measurements taken at 24 hours after chemical dosing in a 24-well plate.ATG_GATA_CIS is one of 52 assay component(s) measured or calculated from the ATG_CIS assay. It is designed to make measurements of mRNA induction, a form of inducible reporter, as detected with fluorescence intensity signals by Reverse transcription polymerase chain reaction (RT-PCR) and Capillary electrophoresis technology.Data from the assay component ATG_GATA_CIS was analyzed into 1 assay endpoint. This assay endpoint, ATG_GATA_CIS, was analyzed with bidirectional fitting relative to DMSO as the negative control and baseline of activity. Using a type of inducible reporter, measures of mRNA for gain or loss-of-signal activity can be used to understand the reporter gene at the transcription factor-level as they relate to the gene GATA1. Furthermore, this assay endpoint can be referred to as a primary readout, because this assay has produced multiple assay endpoints where this one serves a reporter gene function. To generalize the intended target to other relatable targets, this assay endpoint is annotated to the dna binding intended target family, where the subfamily is GATA proteins.
Human liver HepG2 cells are transiently transfected with multiple reporter transcription units (MRTUs) in 6-well plates using FuGene 6 reagent (Roche; 3 ml FuGene/1 mg DNA). The MRTU constructs are regulated by a cis-regulating element (promoter). […] A major difference between the CIS and TRANS system is that in CIS activities of endogenous TFs are measured, whereas the TRANS assay evaluates changes in activities of exogenous, chimeric NR-Gal4 proteins. […] At the end of 24 hour incubation, total RNA was isolated using TriZol reagent (Invitrogen). The isolated RNA is then reverse-transcribed using oligo(dT) primer and Mo-MLV reverse transcriptase (Invitrogen) with DNAse I (Ambion) treatment for 30 min. The one-tenth of the produced cDNA was amplified by PCR using Taq DNA polymerase (Invitrogen) and two reporter sequence-specific primers. The PCR products were fluorescently labeled by primer extension with 6-arboxyfluorescein (6-FAM) 5'-labeled reporter sequence-specific primer (2 min at 95 C, 20 s at 68 C and 10 min at 72 C) and these products were digested with 5U of HpaI (New England Biolabs) for 2h at 37 C. The fragments were purified using Qiaquick PCR columns (Qiagen), analyzed on an ABI 3130xL genetic analyzer (Applied Biosystems) with peak positions identified by using a set of X-rhodamine (ROX)-labeled MapMarker1000 molecular weight standards (BioVentures). The raw capillary electrophoresis data was processed using Attagraph software (Attagene).
As for `OCC(F)(F)C(F)(F)C(F)(F)C(F)(F)C(F)(F)C(F)(F)CO`, the molecule was called inactive.

`COCCC(=O)OC`: the molecule was called inactive.

Turning to `CCOC(=O)CC(=O)C(F)(F)C(F)(F)F`, the call was inactive. With `CC(C)OC=O` the entry was “inactive”; with `CCOCOCC`, “inactive”; with `CC1=CCC(=O)O1`, “inactive”.

`OCC(O)CC(F)(F)C(F)(F)C(F)(F)C(F)(F)C(F)(F)C(F)(F)C(F)(F)C(F)(F)F` (stereo not given): the result was inactive. For `CC(=O)CCC(C)C`, the molecule was called inactive. With `O=C1c2c(O)ccc(Nc3ccc(CCO)cc3)c2C(=O)c2c([N+](=O)[O-])ccc(O)c21` the entry was “inactive”; with `CCc1cc(Cc2cc(CC)c(N)c(CC)c2)cc(CC)c1N`, “inactive”. With `CCN(CC)c1ccc2c(c1)Oc1cc(N(CC)CC)ccc1C21OC(=O)c2ccccc21` the entry was “inactive”; with `CCCC(=O)OCC(COC(=O)CCC)OC(=O)CCC`, “inactive”. `CCN=c1cc2oc3cc(NCC)c(C)cc3c(-c3ccccc3C(=O)OCC)c-2cc1C`: the call was inactive. `NC(=O)C(F)(F)C(F)(F)C(F)(F)C(F)F`: the result was inactive. With `O=C(O)C(F)(F)C(F)(F)C(F)(F)C(=O)O` the entry was “inactive”. The entry for `CC(C)(C)C(=O)C1C(=O)c2ccccc2C1=O` is “inactive”; for `N#Cc1ccccc1O` it is “inactive”. On to `C=CC(=O)OCCC(F)(F)C(F)(F)C(F)(F)C(F)(F)F`, for which the molecule was called inactive. The entry for `O=C1c2ccccc2C(=O)c2c(Cl)cccc21` is “inactive”. Turning to `CSc1ccc(O)cc1C`, the molecule was classed as inactive.

For `O=C(O)C(F)(F)C(F)(F)C(F)(F)C(F)(F)C(F)(F)C(F)(F)C(F)F`, the call was inactive. For the molecule `CC(C)CC=C(C=O)c1ccccc1`, the result was inactive.

Turning to `N#CCCOCCC#N`, the outcome was inactive. `O=S(=O)(O)CCC(F)(F)C(F)(F)C(F)(F)C(F)(F)C(F)(F)C(F)(F)C(F)(F)C(F)(F)F`: the outcome was inactive.

Regarding `O=C(O)CCC(F)(F)C(F)(F)C(F)(F)F`, the call was inactive.

Take `Cc1cc(C)c(O)c(C(C)(C)C)c1`: the result was inactive. The entry for `CCc1cccc(C)c1N(C(=O)C(=O)O)C(C)COC` (stereo not given) is “inactive”.

Turning to `CC(C)CCCC(C)CCO` (stereo not given), the call was inactive. The entry for `NC(=O)C(F)(F)C(F)(F)C(F)(F)F` is “inactive”. As for `Cc1ccc(O)cn1`, the result was inactive. With `CCC(C)CO` (stereo not given) the entry was “inactive”; with `Brc1nc2ccccc2s1`, “inactive”; with `O=C(Cl)c1ccc(Cl)cc1Cl`, “inactive”. Take `CNS(=O)(=O)C(F)(F)C(F)(F)C(F)(F)C(F)(F)C(F)(F)C(F)(F)C(F)(F)C(F)(F)F`: the molecule was called inactive. As to `Cc1ccc([N+](=O)[O-])c(C)c1`, the call was inactive. In the case of `NCC(F)(F)C(F)(F)C(F)(F)C(F)(F)C(F)(F)C(F)(F)C(F)(F)C(F)(F)F`, the molecule was classed as inactive. With `CO[Si](C)(CCC(F)(F)C(F)(F)C(F)(F)C(F)(F)C(F)(F)C(F)(F)F)OC` the entry was “inactive”.

Turning to `O=C(O)C(F)(F)OC(F)(F)C(F)(F)OC(F)(F)C(F)(F)OC(F)(F)F`, the molecule was classed as inactive.

Take `CCCCCCCC/C=C\CCCCCCCC(=O)OCC(O)CO` (stereo not given): the result was inactive. The entry for `C=CC(=O)OCC(F)(F)C(F)(F)C(F)(F)COC(=O)C=C` is “inactive”.
